GPR151 activ – activators of human GPR151, primary screen, cell-based, PathHunter beta-arrestin, luminescence | G-protein coupled receptor 151 (Homo sapiens), Q8TDV0 | PathHunter beta-arrestin GPR151 cells | activation, % at 11.2 µM | actives 1% (n = 650,000); in the data active = activation above about 4.9%;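 also: 0% = median of compound wells and 100% = cells with positive control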
MITF inh – MITF inhibitors, primary screen, biochemical, AlphaScreen, human | actives 0.91% (n = 650,000) | AID 1259374, 2018 | AlphaScreen MITF homodimerization, bead proximity signal | inhibition, % at 2.6 µM | Microphthalmia-associated transcription factor (Homo sapiens), O75030; in the data active = inhibition above about 50%;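 also: 0% = vehicle wells with protein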
Target sequence (O75030 whole entry, looked up): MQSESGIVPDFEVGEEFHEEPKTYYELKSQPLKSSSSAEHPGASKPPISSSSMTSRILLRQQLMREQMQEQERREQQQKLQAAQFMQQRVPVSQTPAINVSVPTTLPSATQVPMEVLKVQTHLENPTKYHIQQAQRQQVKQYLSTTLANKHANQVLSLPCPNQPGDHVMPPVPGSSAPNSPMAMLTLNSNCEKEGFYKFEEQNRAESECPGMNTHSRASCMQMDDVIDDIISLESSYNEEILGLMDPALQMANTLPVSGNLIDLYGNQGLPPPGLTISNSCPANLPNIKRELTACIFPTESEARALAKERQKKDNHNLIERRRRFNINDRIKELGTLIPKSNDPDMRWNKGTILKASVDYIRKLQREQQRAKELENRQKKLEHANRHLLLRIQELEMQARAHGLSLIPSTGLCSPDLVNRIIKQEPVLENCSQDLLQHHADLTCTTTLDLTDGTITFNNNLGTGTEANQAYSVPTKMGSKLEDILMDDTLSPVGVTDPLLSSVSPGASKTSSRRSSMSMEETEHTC
TEAD-YAP block – TEAD-YAP interaction inhibition, primary screen, TEAD-YAP interaction inhibitor project, luminescence, HEK-TIYL cells. TEAD-Gal4/YAP UAS-luciferase luminescence. inhibition, % at 9.12 µM. actives 1.4% (n = 640,000). AID 1259422, 2018; in the data active = inhibition above about 32%;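 also: 0% = median of test compound wells and 100% = reference inhibitor wells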
FBW7 activator – FBW7 E3 ligase activators, primary screen, biochemical, AlphaScreen, human; normalized activity (activation), % at 26.1 µM; actives 0.13% (n = 650,000); F-box/WD repeat-containing protein 7 (Homo sapiens), Q969H0; AID 1259310, 2017; AlphaScreen FBW7–phospho-cyclin E peptide binding, activator screen; in the data active = normalized activity above about 1.9%;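 also: purified mutant Fbw7 with reduced substrate affinity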
GPR151 confirm – GPR151 activators, triplicate retest, confirmation, cell-based, PathHunter beta-arrestin, luminescence. shares compounds with GPR151 activ. GPR151 PathHunter beta-arrestin cells, 90 min; % of EA-reagent control over plate median. activation, % at 11.2 µM. 6,700 tested, under 10 active. AID 1508609, 2020;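 active = mean percent activation across replicates above the confirmation screen cutoff of 4.91%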
GPR119 counter – GPR119 activators in beta-arrestin cells, counter-screen for GPR151 activator project, cell-based, PathHunter beta-arrestin, luminescence, triplicate | shares compounds with GPR151 activ | 90 min; 0 = compound-well median, 100 = enzyme-acceptor control | activation, % at 11.2 µM | actives 0.3% (n = 6,700) | AID 1508611, 2020;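 active = mean percent activation in the counterscreen above 29.09%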;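 also: counterscreen on off-target GPR119 to flag nonselective hits from the GPR151 activator screen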
* marks the source's active call; other numbers are inactive results; . = no result given; ! = repeats disagree. In the library only some 3.5% were active in any assay of this set; here they are far more common.

SMILES	GPR151 activ	MITF inh	TEAD-YAP block	FBW7 activator	GPR151 confirm	GPR119 counter
CCCC(=O)N1c2ccccc2NC2=C(C(=O)CCC2)C1c1cccc(Br)c1 (stereo unspecified)	0.7	-5.0	10.1	-0.2	.	.
Cc1ccccc1OCC(=O)NNC(=O)C1c2ccccc2Oc2ccccc21	6.0*	7.3	7.4	0.1	-0.8	-2.4
O=C(OCN1C(=O)c2ccccc2C1=O)C1CCCCC1	6.1*	10.1	4.7	0.1	-1.2	-6.5
Cc1cc(C)c(NC(=O)CSc2nc(=O)n(CCN(C)C)c3c2CCCC3)c(C)c1	0.8	2.1	-9.4	0.2	.	.
CCOC(=O)C1=C(C)N=c2s/c(=C\c3ccc(OC)c(OCC)c3)c(=O)n2C1c1ccccc1Cl (stereo unspecified)	0.0	-4.7	5.5	-0.2	.	.
CCc1ccc(CN(C)C(=O)Cn2nnnc2CN(C)C(C)C)nc1	2.4	14.4	-0.9	-0.1	.	.
CCOc1cc(C=C(C(=O)OC)C(=O)OC)ccc1OCc1ccc([N+](=O)[O-])cc1	5.2*	5.2	13.5	0.0	1.0	10.1
c1ccc(OCCNc2nc(N3CCC(N4CCOCC4)CC3)nc3nc[nH]c23)cc1	4.2	9.0	-4.7	0.3	.	.
COc1cc(C(=O)Nc2cc(=O)n(C)c(=O)n2C)cc(OC)c1OC	5.7*	-5.4	-2.1	0.0	-0.5	-0.5
CCC(=O)NC(c1ccc(C(C)C)cc1)c1cc([N+](=O)[O-])c2cccnc2c1O (stereo unspecified)	1.8	9.8	-0.5	-0.7	.	.
COc1ccc(C(=O)Nc2ccc(-c3nc4ccccc4[nH]3)cc2)cc1OC	0.8	-5.5	3.4	-0.1	.	.
Cc1ccc2onc(CNC(=O)N3CCCC(C)C3)c2c1 (stereo unspecified)	6.9*	-10.0	-19.0	-0.2	1.2	0.3
CN(C)CC(C)(C)CN(CCC#N)S(=O)(=O)c1cccc2nsnc12	5.0*	13.6	-1.4	0.0	0.4	0.3
O=c1[nH]cc(N=Cc2ccc([N+](=O)[O-])cc2)c(=O)[nH]1	6.5*	-2.2	-9.3	0.0	-0.6	-1.0
CC(C)c1nnc(NC(=O)c2cc(Cl)ccc2Cl)s1	5.1*	6.5	-11.8	0.3	1.0	-8.5
COc1ccc(NC(=O)Nc2nnc(SCc3ccc(F)cc3)s2)cc1	1.2	3.5	-9.2	-0.2	.	.
CC1=C(C(=O)OC2CCCCC2)C(c2ccc(Cl)cc2Cl)C2=C(CCCC2=O)N1 (stereo unspecified)	1.3	-5.5	0.4	-0.1	.	.
COc1cc(/C=N/Nc2ccc3nnc(C)n3n2)ccc1O	8.9*	24.3	1.3	0.2	0.3	11.2
Cc1nc(Nc2ccc(N(C)C)cc2)nc(Nc2ccc(N(C)C)cc2)c1[N+](=O)[O-]	10.1*	2.1	-10.6	-0.2	1.1	9.3
COc1ccc(C(=O)NC2CC2)cc1OC1CCN(C2CCCCCC2)CC1	-0.4	2.9	-0.4	-0.3	.	.
O=C(c1ccccn1)N1CCN(C(=O)c2ccccn2)CC1	-0.3	-11.1	2.2	0.0	.	.
CCCCCCn1c(N2CC(C)CC(C)C2)nc2c1c(=O)[nH]c(=O)n2C (stereo unspecified)	5.8*	11.0	-5.2	0.1	0.3	7.2
CCCn1cc(SCC(=O)Nc2ccc(OCC)cc2)c2ccccc21	0.1	-10.7	20.5	0.0	.	.
Brc1ccccc1-c1nnc2sc(-c3ccc4c(c3)OCCO4)nn12	5.7*	-1.2	-3.1	-0.1	0.8	4.2
Cc1ccc(NC(=O)c2nc[nH]c2C(=O)Nc2ccc(C)cc2)cc1	2.4	-21.9	2.6	0.0	.	.
SMILES	GPR151 activ	MITF inh	TEAD-YAP block	FBW7 activator	GPR151 confirm	GPR119 counter
Cc1ccc(N2C(=O)c3cccc4c(N5CCCCC5)ccc(c34)C2=O)c2cccnc12	2.1	4.3	5.9	0.2	.	.
Cc1cc2c(c(=O)[nH]1)C(=O)O/C2=C/c1ccc(F)cc1	-2.2	-2.3	-14.0	-0.2	.	.
COC(=O)c1ccc(-n2nnnc2SCC(=O)N2CCOCC2)cc1	4.9*	3.0	-4.8	-0.1	1.1	20.9
CC1(C)CC(=O)C2=C(C1)OC(c1ccccc1Cl)C(C#N)=C2N (stereo unspecified)	0.1	13.4	17.3	0.4	.	.
Cc1ccc(-c2nn(CC(=O)NCc3ccccc3)c(=O)c3ccccc23)cc1	5.1*	24.2	-1.2	0.2	0.2	15.3
Cc1ccc(NC(=O)c2sc3ncn(Cc4cccc(F)c4)c(=O)c3c2C)c(C)c1	-0.7	17.9	-2.5	-0.2	.	.
CCOC(=O)C1=C(C)NC(SCC(=O)Nc2cc(C)on2)=C(C#N)C1c1cccs1 (stereo unspecified)	5.8*	9.2	15.9	0.1	-0.8	-8.4
Cn1nccc1Nc1nc(C(=O)NCc2ccccc2)cs1	-1.2	5.0	-2.7	-0.2	.	.
C=CCNC(=O)c1cnc2ccccn12	1.1	2.0	-4.3	0.4	.	.
CCCCCCCn1c(Cc2ccccc2)nc2ccccc21	5.8*	-0.7	-4.0	0.1	-0.4	-1.4
O=C(CSc1ncccc1C(=O)O)c1ccc2ccccc2c1	-0.4	6.0	-12.9	-0.2	.	.
N#C/C(=C\Nc1ccccc1F)c1nc(-c2cc3cc([N+](=O)[O-])ccc3oc2=O)cs1	11.1*	2.3	0.2	0.2	0.2	9.9
COc1cccc(-c2nnc3n2N=C(c2cccc([N+](=O)[O-])c2)CS3)c1	12.8*	-7.4	15.9	0.0	-0.7	-8.6
c1ccc2c(N3CCCCCC3)nc(CN3CCCC3c3nccs3)nc2c1 (stereo unspecified)	5.0*	-1.1	-2.0	-0.1	0.1	-4.0
Cc1cccc(C(=O)N2CC(C)CC(C)C2)c1 (stereo unspecified)	5.6*	8.9	6.0	0.2	0.8	12.4
Cc1cc(C(=O)N(CCN(C)C)c2nc3ccc(F)cc3s2)n(C)n1	-1.3	5.0	-37.6	-0.1	.	.
COc1ccc(CCNc2cc(C)nc(Nc3cccnc3)n2)cc1	1.0	5.8	2.0	-0.1	.	.
O=C(Nc1nnc(N2CCCC2)s1)Nc1ccc(Br)cc1F	5.6*	0.1	-11.2	-0.1	0.0	-3.3

Source: PubChem BioAssay
